The values that follow come from PubChem BioAssay AID1347404 (Pan Lab, Icahn School of Medicine at Mount Sinai, 2020).

As usually defined, the inhibition is the relative decrease from the control value, in per cent.

The structures appear in SMILES notation. Screen size: about 140,000 compounds; about 860 (0.61%) were called active. This is one part of a sample in which actives are shown more often than they occur. Unmarked numbers belong to inactive results. No stated cut-off is given here; in the data, active means inhibition above about 25%; inactive means the rest.

Sequence of E3 ubiquitin-protein ligase RBX1 (Homo sapiens) + Cullin-1 (Homo sapiens) (P62877 whole entry, looked up): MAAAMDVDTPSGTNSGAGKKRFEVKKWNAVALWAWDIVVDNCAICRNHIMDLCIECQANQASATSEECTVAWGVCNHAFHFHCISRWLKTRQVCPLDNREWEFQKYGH
Sequence of E3 ubiquitin-protein ligase RBX1 (Homo sapiens) + Cullin-1 (Homo sapiens) (Q13616 whole entry, looked up): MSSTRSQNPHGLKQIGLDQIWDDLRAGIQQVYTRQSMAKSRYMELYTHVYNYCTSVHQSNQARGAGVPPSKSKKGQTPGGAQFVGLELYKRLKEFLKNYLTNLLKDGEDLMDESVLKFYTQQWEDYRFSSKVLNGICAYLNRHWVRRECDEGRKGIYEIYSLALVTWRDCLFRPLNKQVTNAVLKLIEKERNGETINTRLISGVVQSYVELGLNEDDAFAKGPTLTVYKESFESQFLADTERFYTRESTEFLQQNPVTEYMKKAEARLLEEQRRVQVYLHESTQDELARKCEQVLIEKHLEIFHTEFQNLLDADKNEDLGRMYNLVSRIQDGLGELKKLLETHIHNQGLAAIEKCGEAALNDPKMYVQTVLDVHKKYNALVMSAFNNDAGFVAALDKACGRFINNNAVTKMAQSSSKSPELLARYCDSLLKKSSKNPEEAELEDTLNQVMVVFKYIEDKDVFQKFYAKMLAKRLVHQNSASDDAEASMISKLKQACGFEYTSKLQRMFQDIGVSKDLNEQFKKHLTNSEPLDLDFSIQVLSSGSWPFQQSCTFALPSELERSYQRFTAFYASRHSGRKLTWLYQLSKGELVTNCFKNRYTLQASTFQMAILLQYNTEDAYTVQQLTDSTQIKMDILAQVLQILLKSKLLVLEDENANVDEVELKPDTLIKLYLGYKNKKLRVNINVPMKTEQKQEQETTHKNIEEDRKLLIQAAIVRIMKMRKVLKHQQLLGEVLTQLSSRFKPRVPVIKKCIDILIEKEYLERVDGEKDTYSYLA

This experiment has as its target E3 ubiquitin-protein ligase RBX1 (Homo sapiens) + Cullin-1 (Homo sapiens) (UniProt P62877+Q13616). Description: inhibitors of human ROC1-CUL1 ubiquitin ligase activity (AID 1347404). The note with it: in vitro K48 di-Ub FRET, acceptor:donor ratio, 45 min; at 10 µM; hits give high values.
As for `C=CCNC(=O)C1CCN(S(=O)(=O)N(C)C)CC1`, the inhibition was 8.77%.

Regarding `Cc1cc(OC(C)C(=O)N2CCN(c3ccccc3)CC2)cc(C)c1Cl` (centres undefined), the inhibition is 12.3%.

In the case of `c1cc2nsnc2cc1CN1CCCC(Nc2ccc3c(c2)OCO3)C1` (centres undefined), the inhibition was 2.61%.

On to `N=C1/C(=C/c2cccc(OC(=O)c3ccc(Cl)cc3)c2)C(=O)N=C2SC(c3cccs3)=NN12`, for which the inhibition was 49.6% (active).

Turning to `c1ccc(-c2oc(-c3ccccc3)c(-c3ccccc3)c2-c2ccccc2)cc1`, the inhibition is -5.11%.

Consider `CCOc1ccc(Cl)cc1S(=O)(=O)N1CCCCC1C` (centres undefined), for which the inhibition was 3.07%.

Consider `O=C(Nc1ccccc1O)c1cccc(S(=O)(=O)Nc2ccc(F)cc2)c1`, for which the inhibition is 1.23%.

Turning to `N#Cc1cccc(-c2cccc(-c3ccn[nH]3)c2)c1`, the inhibition was 2.7%.

As to `CCC(NC1CCN(c2nc(C)c3cc(C)c(C)cc3n2)CC1)c1ccncc1` (centres undefined), the inhibition was 57.6% (active).

For `Cc1cc(Oc2cc(-n3[nH]c(=O)c4ccccc4c3=O)nc(-c3ccccc3)n2)cc(C)c1Cl`, the inhibition was 7.28%.

`O=C(Nc1ccc(S(=O)(=O)O)c2ccccc12)c1ccc(C(=O)Nc2ccc(S(=O)(=O)O)c3ccccc23)cc1`: the inhibition was 2.57%.

With `COCCNC(=O)C1CCN(c2nc(C)c3cc(C)c(C)cc3n2)CC1`, the inhibition is -4.41%.

As for `CCOC(=O)C1(CCOC)CCN(Cc2ccc(C#CCCO)cc2)CC1`, the inhibition was -1.32%.

Consider `Cc1noc(C)c1C(=O)CCCCCCCCCCCCCCC(=O)O`, for which the inhibition was -8.93%.

For the molecule `CCCCNC(=O)c1nnn(-c2ccccc2)c1C`, the inhibition was 9.64%.

Consider `CSc1ccc(C2C3=C(CCCC3=O)OC(=N)C2C#N)cc1` (centres undefined), for which the inhibition is 3.66%.

With `CCCNC(=O)C1CCN(Cc2ccccc2C)CC1`, the inhibition was 4.05%.

For `Clc1ccc(C2=CSC3=Nc4cccc5cccc(c45)N23)cc1`, the inhibition was 86.8% (active).

`CC(C(=O)O)N1C(=O)/C(=C/c2ccc(N(C)C)cc2)SC1=S` (centres undefined): the inhibition was 52.9% (active).

For the molecule `CNCC#CCOc1ccccc1C(C)(C)C`, the inhibition was -2.15%.

For the molecule `CCCCc1nnc(SCC2=Nc3ccc(F)cc3C(=O)C2)n1C`, the inhibition was -6.52%.

Consider `c1ccc2c(Sc3ncnc4sc5c(c34)CCCC5)c[nH]c2c1`, for which the inhibition is 0.643%.

Take `Cc1ccccc1Cn1cc(C(=O)N2CCN(C3CCCC3)CC2)nn1`: the inhibition is 14.7%.

As to `CN(C)CCOCCOC(c1ccccc1)c1ccccc1C(F)(F)F` (centres undefined), the inhibition was 0.845%.

For the molecule `Nc1nc2c(ncn2S(=O)(=O)c2ccc(C(=O)O)cc2)c(=O)[nH]1`, the inhibition is 7.51%.

With `CCc1ccccc1-c1nc2c(cnn2C)[nH]1`, the inhibition was 5.57%.

For `O=C(Nc1ccc(S(=O)(=O)O)c2cc(S(=O)(=O)O)cc(O)c12)c1ccccc1`, the inhibition is 63.3% (active).

Take `CCOC(=O)C1=c2s/c(=C/c3ccc(Cl)cc3)c(=O)n2C(=N)C(C(=O)OC)C1c1ccc(Cl)cc1` (centres undefined): the inhibition is -2.16%.

Consider `Cc1ccc(-n2c(C)cc(/C=C3/C(=O)NC(=S)N(c4ccc(Br)cc4)C3=O)c2C)cc1`, for which the inhibition is -0.744%.

Regarding `CCN(CC)C(=O)c1sc(NC(=O)C(Sc2ccccc2)c2ccccc2)c(C#N)c1C` (centres undefined), the inhibition is 2.76%.

Turning to `CCc1ccc(-c2cc(C(F)(F)F)n3nc(C(=O)N(C)Cc4cnn(C)c4C)cc3n2)s1`, the inhibition was -10.3%.

As to `Cc1ccc(N2C(=O)c3ccccc3NC2c2ccc(OCc3ccccc3)cc2)cc1` (centres undefined), the inhibition was 8.59%.

Regarding `C=C(C)COc1ccc(NC(C)=O)cc1`, the inhibition was -3.18%.

Consider `CN1CCC(N2CCCC2C(=O)Nc2ccc(-c3cccc(F)c3)cc2)CC1` (centres undefined), for which the inhibition was -3.33%.

For the molecule `Cc1ccc(C2=NC(=O)OC2(C)C)c(C)c1`, the inhibition is 2.99%.

`O=C(NNc1cc(N2CCCC2)nc(N2CCCC2)n1)c1ccccc1`: the inhibition was 31.7% (active).

With `Cc1ccc(-c2csc(NNC(=O)c3ccccc3)n2)cc1`, the inhibition is -5.78%.

As for `O=C(c1nn2c(C(F)(F)F)c3c(nc2c1Cl)-c1ccccc1CC3)N1CCN(c2ccc(F)cc2)CC1`, the inhibition is -4.56%.

Regarding `COC(=O)c1cccc(COC(=O)c2ccc(NC(C)=O)cc2)c1`, the inhibition is 1.6%.

Consider `CCN1C(=O)C(=Cc2ccc(-c3ccccc3)o2)C(=O)N(CC)C1=S`, for which the inhibition was -2.58%.

As to `Cc1ccc(Cl)cc1N1CCN(C(=O)C23CC4CC(CC(C4)C2)C3)CC1`, the inhibition is -7.78%.

As for `CCN(CC1CCCN(CCc2cccc(OC)c2)C1)C1CCN(C(C)=O)CC1` (centres undefined), the inhibition is -12.6%.

For the molecule `CCOC(=O)C1=C(C)N=c2s/c(=C\c3cccnc3)c(=O)n2C1c1ccc(OC)c(Br)c1` (centres undefined), the inhibition is -5.43%.

In the case of `C=CCn1c(SCC(=O)c2ccccc2)nc2ccccc2c1=O`, the inhibition was 2.49%.

Consider `Cc1ccc(N2C(=O)/C(=C\c3ccc(Cl)cc3)SC2=S)cc1`, for which the inhibition is 8.97%.

Turning to `Cc1ccc(OC(=O)c2ccc(Br)cc2Br)c(C)c1`, the inhibition is 5.25%.

With `Cc1ccc(OCc2ccc(C(=O)N/N=C/c3sccc3C)cc2)cc1C`, the inhibition is -9.15%.

As for `CC(O)c1cn(C2CCN(c3nc4ccccc4s3)CC2)nn1` (centres undefined), the inhibition is 4.88%.

For `COc1ccc(N2C(S)=C(C#N)C(=O)NC2c2ccc(-c3ccccc3Cl)o2)cc1` (centres undefined), the inhibition was 24.9%.

Regarding `COc1ccc2c(c1)OC(C)CN(Cc1ccc3cccnc3c1)C2` (centres undefined), the inhibition is 1.92%.

As to `CC1CCN(CC(O)COC2CC3CCC2(C)C3(C)C)CC1` (centres undefined), the inhibition was 0.492%.

With `Cc1nn(-c2ccccc2)c(Cl)c1C1c2c(n[nH]c2-c2ccccc2)OC(=N)C1C#N` (centres undefined), the inhibition was -6.2%.

As to `CCOc1cc(/C=C2/SC(=O)N(C(C)C)C2=O)ccc1O`, the inhibition is -0.43%.

As to `Cc1cc(O)c(C(=O)C2=CSc3nnc(-c4ccccc4)n3N=C2)cc1Cl`, the inhibition was 2.34%.

On to `O=C(NC1CCCN(CCc2ccccc2)C1)c1cccc(N2CCOCC2)c1` (centres undefined), for which the inhibition is 5.73%.

For the molecule `Cc1ccc(NC(=O)c2c(N)sc3c2CCC3)c(C)c1`, the inhibition is 43.1% (active).

Turning to `Clc1ccccc1CSc1nncn2c1cc1occc12`, the inhibition was 6.61%.

`Cc1c(/C=N/NC(=O)CSc2nc3ccccc3s2)c2ccccc2n1C`: the inhibition is 5.36%.

`OCc1ccc(-c2cc(Cl)cc(Cl)c2)o1`: the inhibition was -5.33%.
